Measurements: PubChem BioAssay (Tox21)
Values joined by “and” are separate entries in the source; they are usually repeats but may differ in a detail not shown here. Equal entries are not always repeated. Records with an inconclusive call do not appear. Active and inactive are the calls of the source. Unless noted, the call rests on the fitted dose curve; in most records, active means well fitted curve in the direction sought with a large enough effect in the repeat runs; inconclusive means weak or mixed curves; inactive means no such curve, though single readings can be large; an effect the other way counts as inactive or inconclusive.

What was measured:
[1] = molecular target: Aryl hydrocarbon receptor (Homo sapiens) (UniProt P35869); assay: qHTS assay to identify small molecule that activate the aryl hydrocarbon receptor (AhR) signaling pathway (AID 743085); details: HepG2 AhR-luc (HG2L7.5c1), luciferase, 24 h; series mostly up to 70.3 µM; further: nearly all actives have a fitted effect of over 15% in size; further: potency means the concentration at half of the fitted maximal effect;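 on activation: HG2L7.5c1 human HepG2 liver cells with stably integrated DRE-driven firefly reporter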
Chain of Aryl hydrocarbon receptor (Homo sapiens) (P35869 whole entry, looked up): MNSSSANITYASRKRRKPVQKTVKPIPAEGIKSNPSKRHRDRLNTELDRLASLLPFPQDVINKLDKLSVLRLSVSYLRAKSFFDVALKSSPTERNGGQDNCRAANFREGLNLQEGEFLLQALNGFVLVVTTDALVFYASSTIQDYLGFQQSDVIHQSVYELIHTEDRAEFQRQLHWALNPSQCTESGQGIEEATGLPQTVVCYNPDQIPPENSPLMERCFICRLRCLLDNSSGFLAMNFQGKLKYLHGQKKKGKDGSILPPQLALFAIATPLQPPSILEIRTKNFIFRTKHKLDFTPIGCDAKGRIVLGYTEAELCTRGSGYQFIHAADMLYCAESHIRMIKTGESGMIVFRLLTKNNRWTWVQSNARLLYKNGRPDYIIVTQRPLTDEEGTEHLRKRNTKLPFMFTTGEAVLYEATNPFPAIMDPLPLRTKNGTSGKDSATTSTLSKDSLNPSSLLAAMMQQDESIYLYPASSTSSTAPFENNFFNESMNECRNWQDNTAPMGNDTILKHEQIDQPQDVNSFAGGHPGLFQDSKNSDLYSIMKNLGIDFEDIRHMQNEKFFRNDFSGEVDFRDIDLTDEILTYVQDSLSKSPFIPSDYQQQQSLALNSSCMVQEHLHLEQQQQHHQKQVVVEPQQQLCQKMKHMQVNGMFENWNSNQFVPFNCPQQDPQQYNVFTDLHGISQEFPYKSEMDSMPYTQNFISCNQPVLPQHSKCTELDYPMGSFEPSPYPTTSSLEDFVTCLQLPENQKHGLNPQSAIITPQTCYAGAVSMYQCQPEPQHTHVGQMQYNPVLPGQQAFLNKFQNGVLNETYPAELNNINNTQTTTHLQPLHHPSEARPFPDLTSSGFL
Method in brief: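 Luminescence read-out: ONE-Glo reagent, 30 min at room temperature, in HG2L7.5c1 HepG2 reporter cells treated 24 h at 37C. Viability was measured beforehand by CellTiter-Fluor fluorescence after 30 min at 37C.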

[2] = qHTS assay to identify small molecule that activate the aryl hydrocarbon receptor (AhR) signaling pathway - cell viability counter screen (AID 743086); details: HepG2-AhR-luc viability, CellTiter-Fluor, 24 h; series mostly up to 70.3 µM; further: nearly all actives have a fitted effect of over 45% in size; further: potency means the concentration at half of the fitted maximal effect
Method in brief: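 HepG2-AhR-luc (HG2L7.5c1) cells, 4000/well, were preincubated 5 h at 37C, exposed to compound in qHTS format for 24 hr at 37C, then given CellTiter-Fluor for 30 min; viability was read as fluorescence in the reporter wells.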

[3] = molecular target: Peroxisome proliferator-activated receptor gamma (Homo sapiens) (UniProt P37231); assay: qHTS assay to identify small molecule agonists of the peroxisome proliferator-activated receptor gamma (PPARg) signaling pathway (AID 743094; active means well fitted activation curve with a large enough effect in the signal ratio in the repeat runs, not every such curve was filed as active; the % refers to the signal ratio; further: potency means the concentration at half of the fitted maximal effect); details: HEK293H PPARg-UAS-bla, beta-lactamase FRET ratio, 17 h; series mostly up to 57 µM
Chain of Peroxisome proliferator-activated receptor gamma (Homo sapiens) (P37231 whole entry, looked up): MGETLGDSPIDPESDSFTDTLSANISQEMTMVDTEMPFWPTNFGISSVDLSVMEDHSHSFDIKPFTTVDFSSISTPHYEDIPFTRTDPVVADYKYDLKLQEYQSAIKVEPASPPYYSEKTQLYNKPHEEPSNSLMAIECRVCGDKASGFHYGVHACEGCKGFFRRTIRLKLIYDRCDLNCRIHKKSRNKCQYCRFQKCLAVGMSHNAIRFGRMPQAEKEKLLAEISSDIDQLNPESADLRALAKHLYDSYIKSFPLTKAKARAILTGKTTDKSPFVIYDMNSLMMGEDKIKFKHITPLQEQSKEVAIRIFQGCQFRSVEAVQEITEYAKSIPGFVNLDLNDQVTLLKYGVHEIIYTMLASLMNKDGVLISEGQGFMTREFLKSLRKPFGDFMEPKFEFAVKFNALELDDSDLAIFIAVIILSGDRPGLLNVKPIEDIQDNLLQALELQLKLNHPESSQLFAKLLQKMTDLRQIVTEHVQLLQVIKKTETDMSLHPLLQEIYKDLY
Method in brief: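 Beta-lactamase FRET fluorescence was the read-out after a 1 h room-temperature substrate step, following 17 h compound treatment at 37C of HEK293H cells expressing a UAS-driven bla reporter responsive to PPARg.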

[4] = qHTS assay to identify small molecule antagonists of the peroxisome proliferator-activated receptor gamma (PPARg) signaling pathway - cell viability counter screen (AID 743194); details: PPARg-bla HEK293H viability, CellTiter-Glo luminescence, 17 h, co-treated with 50 nM rosiglitazone; series mostly up to 62.6 µM; further: nearly all actives have a fitted effect of over 55% in size; further: potency means the concentration at half of the fitted maximal effect
Method in brief: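 PPARg-UAS-bla HEK293H cells were plated, rested 5 h at 37 C, then treated with compounds plus rosiglitazone (50 nM final) for 17 h at 37 C; viability was then read by CellTiter-Glo luminescence after 30 min at room temperature.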

[5] = qHTS assay for small molecule agonists of the antioxidant response element (ARE) signaling pathway - cell viability counter screen (AID 743203; calls by dose curve; further: nearly all actives have a fitted effect of over 55% in size; further: potency means the concentration at half of the fitted maximal effect); details: ARE-bla HepG2 viability, CellTiter-Glo luminescence, 16 h; series mostly up to 73.3 µM
Method in brief: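 HepG2 cells carrying ARE-driven beta-lactamase; 2,000 cells/well; 5 hrs plating; compound pinned from DMSO; 16 hrs 37C/5% CO2; CellTiter-Glo added; 30 min RT; luminescence.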

[6] = qHTS assay for small molecule activators of the heat shock response signaling pathway - cell viability counter screen (AID 743209); details: HSE-bla HeLa viability, CellTiter-Glo luminescence, 5 h; series mostly up to 62.6 µM; further: nearly all actives have a fitted effect of over 50% in size; further: potency means the concentration at half of the fitted maximal effect
Method in brief: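 Luminescence from CellTiter-Glo, added after the beta-lactamase FRET read, gave the viability signal. Cells were HSE-bla HeLa treated with DMSO-dissolved compounds for 5 h at 37 C following overnight plating.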

[7] = qHTS assay for small molecule activators of the heat shock response signaling pathway (AID 743210; active means well fitted activation curve with a large enough effect in the signal ratio in the repeat runs, with a control signal flat, not every such curve was filed as active; the % refers to the signal ratio; further: potency means the concentration at half of the fitted maximal effect); details: HeLa HSE-bla reporter, beta-lactamase ratio, 5 h; series mostly up to 62.6 µM
Method in brief: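 HSE-bla HeLa cells (beta-lactamase reporter under heat shock response elements) were exposed to compounds for 5 h at 37 C, then loaded with LiveBLAzer B/G FRET substrate for 2.5 h at room temperature before fluorescence reading.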

[8] = qHTS assay to identify small molecule agonists of the peroxisome proliferator-activated receptor delta (PPARd) signaling pathway - cell viability counter screen (AID 743211); details: PPARd-bla HEK293H viability, CellTiter-Glo luminescence, 17 h; series mostly up to 62.6 µM; further: nearly all actives have a fitted effect of over 55% in size; further: potency means the concentration at half of the fitted maximal effect
Method in brief: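 Read-out: CellTiter-Glo luminescence, 30 min RT, measured in the same wells as the beta-lactamase reporter. Cells: GeneBLAzer PPAR delta UAS-bla HEK293H, 3000 cells/well, compound exposure 17 h at 37C.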

[9] = qHTS assay to identify small molecule antagonists of the peroxisome proliferator-activated receptor delta (PPARd) signaling pathway - cell viability counter screen (AID 743213); details: PPARd-bla HEK293H viability, CellTiter-Glo luminescence, 17 h; series mostly up to 62 µM; further: nearly all actives have a fitted effect of over 50% in size; further: potency means the concentration at half of the fitted maximal effect
Method in brief: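 HEK293H cells with the PPARd UAS-bla reporter, co-treated 17 h at 37 C with compounds and L165041 (300 nM final), were lysed with CellTiter-Glo. Luminescence indicated viable cell content.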

[10] = molecular target: Bile acid receptor (Homo sapiens) (UniProt Q96RI1); assay: qHTS assay to identify small molecule antagonists of the farnesoid-X-receptor (FXR) signaling pathway (AID 743217; active means well fitted inhibition curve with a large enough effect in the signal ratio in the repeat runs, not every such curve was filed as active; the % refers to the signal ratio; further: potency means the concentration at half of the fitted maximal effect); details: HEK293T FXR-UAS-bla, beta-lactamase ratio, CDCA-stimulated, 16 h; series mostly up to 62.6 µM
Chain of Bile acid receptor (Homo sapiens) (Q96RI1 whole entry, looked up): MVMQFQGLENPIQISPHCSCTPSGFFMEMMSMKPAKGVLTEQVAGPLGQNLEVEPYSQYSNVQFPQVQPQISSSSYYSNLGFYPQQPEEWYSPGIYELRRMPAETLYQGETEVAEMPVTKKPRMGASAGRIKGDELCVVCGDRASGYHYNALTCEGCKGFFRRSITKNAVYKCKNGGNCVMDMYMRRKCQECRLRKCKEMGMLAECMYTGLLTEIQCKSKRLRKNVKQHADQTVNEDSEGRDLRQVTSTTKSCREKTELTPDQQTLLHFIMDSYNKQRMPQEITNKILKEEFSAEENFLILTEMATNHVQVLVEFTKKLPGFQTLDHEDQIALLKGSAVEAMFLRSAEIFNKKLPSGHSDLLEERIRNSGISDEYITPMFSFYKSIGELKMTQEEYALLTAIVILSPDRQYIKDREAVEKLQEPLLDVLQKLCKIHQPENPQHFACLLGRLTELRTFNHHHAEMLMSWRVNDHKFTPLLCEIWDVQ
Method in brief: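 HEK 293T FXR-UAS-bla, 5000 cells/well; compound + CDCA 50 uM final; 16 h, 37 °C; B/G FRET substrate 2 h RT; fluorescence.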

[11] = qHTS assay to identify small molecule antagonists of the farnesoid-X-receptor (FXR) signaling pathway - cell viability counter screen (AID 743221; active means well fitted cell-killing curve with a large enough effect in the repeat runs, not every such curve was filed as active; further: nearly all actives have a fitted effect of over 50% in size); details: FXR-bla HEK293T viability, CellTiter-Glo luminescence, 16 h; series mostly up to 62.6 µM
Method in brief: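 HEK 293T FXR-bla cells, 5 h pre-incubation; compound + CDCA 50 uM final, 16 h, 37 C; beta-lactamase FRET read first, then CellTiter-Glo luminescence, 30 min RT.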

[12] = molecular target: Vitamin D3 receptor (Homo sapiens) (UniProt P11473); assay: qHTS assay to identify small molecule agonists of the vitamin D receptor (VDR) signaling pathway (AID 743222; calls by dose curve); details: HEK293T VDR-UAS-bla, beta-lactamase FRET ratio, 16 h; series mostly up to 63.5 µM
Chain of Vitamin D3 receptor (Homo sapiens) (P11473 whole entry, looked up): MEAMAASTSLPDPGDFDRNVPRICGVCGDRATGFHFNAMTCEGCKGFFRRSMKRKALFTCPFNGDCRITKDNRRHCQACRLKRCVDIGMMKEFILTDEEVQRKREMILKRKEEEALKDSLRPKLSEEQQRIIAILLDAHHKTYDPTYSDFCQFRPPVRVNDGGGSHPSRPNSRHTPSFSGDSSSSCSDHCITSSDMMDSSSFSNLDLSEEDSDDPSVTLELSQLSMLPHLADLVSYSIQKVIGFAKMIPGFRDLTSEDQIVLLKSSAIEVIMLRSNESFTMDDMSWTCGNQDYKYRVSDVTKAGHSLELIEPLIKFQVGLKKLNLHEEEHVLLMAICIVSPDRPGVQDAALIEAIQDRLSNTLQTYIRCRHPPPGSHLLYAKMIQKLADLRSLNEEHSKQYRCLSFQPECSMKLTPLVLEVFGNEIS
Method in brief: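 VDR-bla cells, 2,000/well; 4 h preincubation 37C; cpd (DMSO) 16 h; LiveBLAzer B/G substrate 2 h RT; fluorescence intensity read.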

[13] = molecular target: Peroxisome proliferator-activated receptor gamma (Homo sapiens) (UniProt P37231); assay: qHTS assay to identify small molecule antagonists of the peroxisome proliferator-activated receptor gamma (PPARg) signaling pathway (AID 743191; calls by dose curve; further: nearly all actives have a fitted effect of over 30% in size; further: potency means the concentration at half of the fitted maximal effect); details: HEK293H PPARg-UAS-bla, beta-lactamase ratio, antagonist, 17 h; series mostly up to 62.6 µM
Method in brief: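 GeneBLAzer PPARg UAS-bla HEK293H cells carrying a UAS-driven beta-lactamase reporter were plated at 3000 cells/well, preincubated 5 h at 37C, then given compound for 17 h at 37C; LiveBLAzer B/G FRET substrate was read after 1 h at room temperature.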

[14] = molecular target: Bile acid receptor (Homo sapiens) (UniProt Q96RI1); assay: qHTS assay to identify small molecule agonists of the farnesoid-X-receptor (FXR) signaling pathway (AID 743220; active means well fitted activation curve with a large enough effect in the signal ratio in the repeat runs, not every such curve was filed as active; the % refers to the signal ratio); details: HEK293T FXR-UAS-bla, beta-lactamase FRET ratio, 16 h; series mostly up to 62.6 µM
Method in brief: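 Beta-lactamase reporter under UAS control in GeneBLAzer FXR HEK 293T cells (5000/well) measured with LiveBLAzer FRET substrate after 2 h at room temperature. Compound exposure lasted 16 h at 37C.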

[15] = qHTS assay to identify small molecule agonists of the vitamin D receptor (VDR) signaling pathway - cell viability counter screen (AID 743224); details: VDR-bla HEK293T viability, CellTiter-Glo luminescence, 16 h; series mostly up to 62.6 µM; further: nearly all actives have a fitted effect of over 50% in size; further: potency means the concentration at half of the fitted maximal effect
Method in brief: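 Luminescence from CellTiter-Glo, read after 30 min at room temperature, reports viability of VDR-bla cells treated with compounds for 16 h at 37C in the wells used for the beta-lactamase FRET read.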

[16] = qHTS assay for small molecule agonists of the antioxidant response element (ARE) signaling pathway (AID 743202; active means well fitted activation curve with a large enough effect in the signal ratio in the repeat runs, not every such curve was filed as active; the % refers to the signal ratio; further: potency means the concentration at half of the fitted maximal effect); details: HepG2 ARE-bla reporter, beta-lactamase FRET, 16 h; series mostly up to 73.3 µM
Method in brief: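 Read-out: LiveBLAzer B/G FRET substrate fluorescence after 2 h at room temperature, following 16 h compound treatment at 37 C of HepG2 cells carrying an ARE-driven beta-lactamase reporter.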

[17] = molecular target: Vitamin D3 receptor (Homo sapiens) (UniProt P11473); assay: qHTS assay to identify small molecule antagonists of the vitamin D receptor (VDR) signaling pathway (AID 743223; active means well fitted inhibition curve with a large enough effect in the signal ratio in the repeat runs, not every such curve was filed as active; the % refers to the signal ratio); details: VDR-UAS-bla HEK293T, beta-lactamase FRET ratio, 16 h; series mostly up to 61 µM
Method in brief: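 Beta-lactamase reporter read-out: FRET substrate fluorescence after 2 h at room temperature, following 16 h exposure of VDR-bla cells to test compound plus 3 nM (final) 1alpha,25-dihydroxyvitamin D3 agonist at 37C.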

[18] = qHTS assay to identify small molecule agonists of the farnesoid-X-receptor (FXR) signaling pathway - cell viability counter screen (AID 743218); details: FXR-bla HEK293T viability, CellTiter-Glo luminescence, 16 h; series mostly up to 62.6 µM; further: nearly all actives have a fitted effect of over 45% in size; further: potency means the concentration at half of the fitted maximal effect
Method in brief: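 HEK 293T FXR-bla cells; 5 h pre-incubation, 16 h compound exposure at 37 C; LiveBLAzer substrate 2 h RT, then CellTiter-Glo 30 min RT, luminescence.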

[19] = molecular target: Peroxisome proliferator-activated receptor delta (Homo sapiens) (UniProt Q03181); assay: qHTS assay to identify small molecule antagonists of the peroxisome proliferator-activated receptor delta (PPARd) signaling pathway (AID 743215; active means well fitted inhibition curve with a large enough effect in the signal ratio in the repeat runs, not every such curve was filed as active; the % refers to the signal ratio;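 further: cells stimulated with agonist L165041 at 300 nM final during compound exposure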); details: HEK293H PPARd-UAS-bla, beta-lactamase FRET ratio, antagonist, 17 h; series mostly up to 62 µM
Chain of Peroxisome proliferator-activated receptor delta (Homo sapiens) (Q03181 whole entry, looked up): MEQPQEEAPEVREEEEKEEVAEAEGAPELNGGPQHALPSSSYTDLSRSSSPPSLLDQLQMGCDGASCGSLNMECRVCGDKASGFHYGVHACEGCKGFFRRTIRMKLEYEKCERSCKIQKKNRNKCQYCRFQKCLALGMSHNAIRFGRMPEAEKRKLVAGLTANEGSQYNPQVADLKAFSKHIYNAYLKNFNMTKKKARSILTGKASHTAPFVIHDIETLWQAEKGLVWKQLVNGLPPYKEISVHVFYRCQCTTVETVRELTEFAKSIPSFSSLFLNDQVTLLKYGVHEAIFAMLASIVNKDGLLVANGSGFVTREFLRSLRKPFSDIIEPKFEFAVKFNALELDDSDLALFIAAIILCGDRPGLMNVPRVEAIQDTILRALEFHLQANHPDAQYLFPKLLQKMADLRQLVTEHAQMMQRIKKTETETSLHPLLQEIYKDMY
Method in brief: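 Read-out is beta-lactamase FRET fluorescence, measured 2 h after substrate addition at room temperature. Beforehand, UAS-bla HEK293H cells carrying the PPARd reporter were exposed to compounds with L165041 at 300 nM final for 17 h at 37 C.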

[20] = molecular target: Peroxisome proliferator-activated receptor delta (Homo sapiens) (UniProt Q03181); assay: qHTS assay to identify small molecule agonists of the peroxisome proliferator-activated receptor delta (PPARd) signaling pathway (AID 743212; calls by dose curve); details: HEK293H PPARd-UAS-bla, beta-lactamase FRET ratio, 17 h; series mostly up to 62.6 µM
Method in brief: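 GeneBLAzer PPARd UAS-bla HEK293H cells (beta-lactamase reporter under UAS control), plated and rested 5 h at 37 C, then exposed to compounds in DMSO at 37 C; LiveBLAzer B/G FRET substrate added, 2 h room temperature, fluorescence read.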

Measured: Potency

CCN(CC)c1ccc2c(-c3ccccc3C(=O)O)c3ccc(=[N+](CC)CC)cc-3oc2c1
inactive: [1] | [3] | [4] | [5] | [6] | [7] | [8] | [9] | [10] | [11] | [12]
active: [2] 9.69 µM

COc1ccc(C(=O)Nc2nc3ccccc3c(NCc3ccccc3)c2C#N)cc1
inactive: [4] | [5] | [6] | [7] | [8] | [9] | [14] | [11] | [15]
active: [1] 7.7 µM | [13] 1.74 µM

C=CC(=O)OCCOc1ccccc1
inactive: [1] | [2] | [4] | [16] | [5] | [8] | [9] | [11] | [17] | [15]
active: [6] 19.5 µM

CCCCc1ncc(/C=C(\Cc2cccs2)C(=O)O)n1Cc1ccc(C(=O)O)cc1
inactive: [1] | [2] | [4] | [6] | [8] | [9] | [18] | [11] | [17] | [15]

COC(=O)C1=C(C)NC(COC(N)=O)=C(C(=O)OC(C)C)C1c1cccc(Cl)c1Cl (stereo not drawn)
inactive: [1] | [5] | [6] | [8] | [9] | [18] | [11] | [15]
active: [3] 21.3 µM

O=C(c1ccc(F)cc1)C1CCN(CCn2c(=S)[nH]c3ccccc3c2=O)CC1
inactive: [1] | [2] | [13] | [4] | [5] | [18]
active: [7] 19.6 µM

O=C(Nc1ccc(S(=O)(=O)N2CCOCC2)cc1)c1cc(Cl)ccc1NS(=O)(=O)c1ccc(Cl)s1
inactive: [1] | [2] | [6] | [19] | [14]
active: [5] 13.3 µM | [9] 13.3 µM | [18] 6.68 µM

O=S(c1cc(Cl)cc(Cl)c1O)c1cc(Cl)cc(Cl)c1O
inactive: [1] | [2]
active: [4] 26.6 µM | [5] 11.9 µM | [8] 23.7 µM

OCCN1CCN(CCCN2c3ccccc3C=Cc3ccccc32)CC1
inactive: [1] | [16] | [5] | [6] | [8] | [20] | [18] | [12] | [17] | [15]
active: [2] 10.6 µM and 26.6 µM

O=C(O)C(S)C(S)C(=O)O (stereo not drawn)
inactive: [1] | [2] | [4] | [5] | [6] | [8] | [20] | [9] | [19] | [10] | [18] | [14] | [11] | [17] | [15]

CCCCCCCCCc1ccc(OCCOCCO)cc1
inactive: [1] | [3] | [5] | [20] | [14] | [11] | [17]
active: [16] 1.62 µM | [6] 23 µM | [9] 20.5 µM | [15] 20.5 µM

c1ccc(C(O[C@H]2CCCN(CCc3ccc4c(c3)OCO4)C2)c2ccccc2)cc1
active: [1] 26.6 µM
inactive: [2] | [6] | [20] | [19] | [18] | [11] | [15]

ClCCOCCOCCCl
inactive: [1] | [3] | [13] | [4] | [16] | [5] | [6] | [7] | [8] | [20] | [9] | [19] | [18] | [11] | [12] | [17] | [15]

O=C1OC(=O)C2C3C=CC(C3)C12 (stereo not drawn)
inactive: [1] | [3] | [4] | [5] | [6] | [7] | [8] | [20] | [9] | [19] | [11] | [17] | [15]

O=[N+]([O-])c1ccc(NCCO)c(OCCO)c1
inactive: [1] | [3] | [13] | [4] | [16] | [5] | [6] | [7] | [8] | [20] | [9] | [19] | [10] | [14] | [11] | [12] | [17] | [15]

C=C1C(=C/C=C2\CCC[C@]3(C)[C@@H]([C@H](C)/C=C/[C@@H](O)C4CC4)CC[C@@H]23)C[C@@H](O)C[C@@H]1O
inactive: [1] | [2] | [14] | [15]
active: [4] 26.6 µM | [16] 2.66 µM | [10] 29.8 µM
